Compound activity (PubChem)
This is a sample that favours compounds with a hit; in the whole collection about 6.9% have one here.
GRIN3A LBD mod – NR3A (human) ligand-binding domain modulation. hit rate 2.5% among 340,000. NR3A LBD differential scanning fluorimetry, Tm shift; 0% = protein alone, 100% = glycine-bound protein. Tm shift relative to glycine control, % at 25 µM;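 active = melting temperature shift of at least 10% of the positive control shift, at one fixed dose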
Mdm2-MdmX inh – disrupts the human Mdm2-MdmX interaction | hit rate 3% among 330,000 | inhibition, % at 8 µM | SaOS-2 split-luciferase Mdm2/MdmX complementation, luminescence | O15151+Q00987;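 active = inhibition of at least 50% at 8 µM in the primary screen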
Target sequence (O15151 whole entry, looked up): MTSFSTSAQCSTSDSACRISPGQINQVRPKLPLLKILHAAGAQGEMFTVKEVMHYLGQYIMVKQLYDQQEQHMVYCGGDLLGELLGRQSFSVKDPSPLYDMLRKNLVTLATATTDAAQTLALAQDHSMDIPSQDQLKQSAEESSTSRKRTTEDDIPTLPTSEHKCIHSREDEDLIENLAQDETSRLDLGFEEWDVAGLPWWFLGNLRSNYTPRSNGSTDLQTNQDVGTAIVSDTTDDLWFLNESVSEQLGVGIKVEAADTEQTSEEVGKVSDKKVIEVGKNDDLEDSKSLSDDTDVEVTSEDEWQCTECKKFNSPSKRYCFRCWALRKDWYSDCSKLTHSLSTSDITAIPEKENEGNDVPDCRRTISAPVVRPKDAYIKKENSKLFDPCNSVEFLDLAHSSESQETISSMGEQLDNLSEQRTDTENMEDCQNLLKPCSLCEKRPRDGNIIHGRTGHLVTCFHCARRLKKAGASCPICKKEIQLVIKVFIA
Target sequence (Q00987 whole entry, looked up): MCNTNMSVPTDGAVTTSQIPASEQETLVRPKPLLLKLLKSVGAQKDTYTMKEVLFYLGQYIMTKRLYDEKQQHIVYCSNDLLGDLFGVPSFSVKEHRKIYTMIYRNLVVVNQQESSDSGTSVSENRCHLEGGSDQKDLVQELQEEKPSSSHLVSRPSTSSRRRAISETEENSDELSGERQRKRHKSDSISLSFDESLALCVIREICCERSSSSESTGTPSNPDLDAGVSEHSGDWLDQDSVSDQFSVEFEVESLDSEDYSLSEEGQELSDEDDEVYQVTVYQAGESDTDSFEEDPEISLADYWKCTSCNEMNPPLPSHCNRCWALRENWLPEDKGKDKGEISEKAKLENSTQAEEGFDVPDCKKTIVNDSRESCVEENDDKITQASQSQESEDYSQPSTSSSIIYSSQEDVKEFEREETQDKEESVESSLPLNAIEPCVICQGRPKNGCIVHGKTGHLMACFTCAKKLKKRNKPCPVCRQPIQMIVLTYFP
SKKanGAS inh – inhibitors of SKKanGAS S. pyogenes growth in kanamycin (SK-promoter or general growth effect). BacTiter-Glo, 6 h. inhibition, % at 7.5 µM. hit rate 1.3% among 300,000. AID 1662;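 active = mean replicate score, as percent of positive control median, at least 50; inconclusive = mean below 50 but one replicate at or above 50; inactive = mean and every replicate below 50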;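 note: strain carries kanamycin resistance gene driven by streptokinase promoter and grows in 40 µg/ml kanamycin; loss of luminescence reflects streptokinase promoter inhibition or plain growth inhibition; 0% = median of DMSO wells and 100% = positive control at its reference dose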
Beta apoptosis – blocks beta cell apoptosis | AID 435005 | INS-1E cytokine-induced death, ATP luminescence, 48 h; percent of positive-control rescue, neutral wells zero | hit rate 0.8% among 300,000 | protection from apoptosis, % (test concentration not listed);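 active = Every replicate reaches about 75%, or at least half do and their mean reaches it too, limit read from the data; inconclusive = At least half of replicates reach the limit but their mean does not; inactive = Under half of replicates reach the limit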;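 note: 0% = cytokine-treated negative control wells and 100% = positive control rescue; higher means more ATP so stronger rescue from cytokine killing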
CSC inhib – blocks cancer stem cells; cancer stem cell-like cells viability, luminescence; inhibition, % at 7.5 µM; hit rate 1.1% among 300,000; in the data active = inhibition above about 75%; inconclusive = no clear call, values can overlap the other calls; tested in HMLE shEcad cells
MPTP inh – inhibitors of mitochondrial permeability transition pore. inhibition, % at 10 µM. isolated mouse mitochondria, Ca2+ swelling absorbance, 30 min. hit rate 1.4% among 360,000. AID 602449;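 active = inhibition of 50% or more, scaled per plate between neutral and stimulator controls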;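 note: 0% = DMSO wells given calcium and 100% = 1 mM EGTA wells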
Mdm2-MdmX conf – confirmation of human Mdm2/MdmX interaction inhibitors | shares compounds with Mdm2-MdmX inh | Mdm2-MdmX binding, luminescent assay | inhibition, % at 8 µM | hit rate 55% among 10,000; in the data active = inhibition above about 40%
Full FLuc ctr – inhibits full-length luciferase, flagging false Mdm2/MdmX hits; shares compounds with Mdm2-MdmX inh; SaOS-2 full-length luciferase counterscreen, luminescence; inhibition, % at 8 µM; hit rate 77% among 6,200;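 active = mean inhibition at 8 µM reaching about 37%, which flags the compound as non-specific, limit read from the data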;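 note: p53-null SaOS-2 cells with luciferase driven by a doxycycline-inducible promoter; compound on cells about two nights before reading with doxycycline added after day one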
Numbers without * were called inactive; ? = inconclusive; . = no result given.

SMILES	GRIN3A LBD mod	Mdm2-MdmX inh	SKKanGAS inh	Beta apoptosis	CSC inhib	MPTP inh	Mdm2-MdmX conf	Full FLuc ctr
Cc1ccc(C(C)C)c(OCC(=O)Nc2sc3c(c2C#N)CC(C)(C)NC3(C)C)c1	-16.1	59.0*	0.0	29.3	65.2	3.2	30.7	81.2*
Cc1ccc(N(CC(=O)NC2CCCCC2)C(=O)CNC(=O)c2ccco2)cc1F	2.6	18.4	-1.2	3.8	.	-0.6	.	.
CCOC(=O)C1CCCN(c2ccc(NC(=O)c3snc4c(=O)[nH]c(C)nc34)cc2)C1 (stereo not given)	-13.7	69.9*	21.2	23.2	-7.8	3.4	40.7*	87.6*
O=c1[nH]c(/C=C/c2ccc(Br)cc2)nc2c1cnn2-c1ccccc1	.	83.2*	-1.4	-5.4	.	.	21.2	.
O=[N+]([O-])c1ccccc1Nc1c2ccccc2nc2ccccc12	5.5	26.8	-8.9	-1.7	-2.3	2.0	.	.
COC(=O)CCCC1=CC2=CC(=O)C(C)(OC(=O)c3ccc(Cl)nc3)C(=O)C2=CO1 (stereo not given)	.	9.9	-0.2	1.6	-4.2	.	.	.
COC(=O)c1c(NS(=O)(=O)Cc2ccccc2)sc2c1CCCC2	-8.3	-53.5	3.0	-1.3	-6.4	2.8	.	.
COc1ccc(O)c(/C=N/NC(=O)c2ccc(CSc3nc(C)cc(C)n3)cc2)c1	1.3	76.5*	16.2	?	109.5*	9.4	74.5*	30.7
COc1ccc(CN2CCCCCC2)cc1Br	-0.5	0.1	4.6	-8.0	0.9	-0.3	.	.
O=C(Nc1cccc(S(=O)(=O)NCc2ccco2)c1)c1cc(-c2ccccc2)nc2ccccc12	7.5	52.3*	36.1	-1.9	38.7	12.3	24.6	.
CCOc1ccc(NC(=O)c2ccc(OC)cc2)cc1	-15.4	-49.7	-0.4	-0.2	-3.6	-1.4	.	.
Cc1[nH]c2ccccc2c1NC(=O)CN1CCN(c2cccc(C(F)(F)F)c2)CC1	-25.0	11.2	.	-10.0	.	-3.8	.	.
COc1ccc(N2CCN(C(=O)Nc3cccc(C(F)(F)F)c3)CC2)cc1	-2.9	-3.9	-3.8	4.6	19.0	-0.4	.	.
COc1cc(-c2noc(C)c2/C=C/c2cccc([N+](=O)[O-])c2)cc(OC)c1OC	-4.1	78.9*	25.9	24.9	63.9	1.7	74.7*	83.8*
CC1=C(C(N)=O)C(c2ccccn2)n2nc(SCc3ccccc3Cl)nc2N1 (stereo not given)	0.3	-30.3	6.3	-7.3	0.7	-0.4	.	.
O=C(Nc1nnc(-c2cc(Cl)ccc2Cl)o1)C1=COCCO1	-1.2	23.6	5.3	-1.2	-4.9	-1.6	.	.
Cc1cccc(-c2nnc(SCC#N)n2-c2cccc(Cl)c2)c1	3.0	8.5	3.9	4.1	-16.1	-0.4	.	.
Cn1c(SCC(=O)O)nnc1-c1ccc2ncccc2c1	.	11.6	7.2	-1.5	0.7	.	.	.
Cn1c(-c2cccc(OCc3ccccc3)c2)nc2c1c(=O)[nH]c(=O)n2Cc1ccccc1	1.0	84.9*	.	9.5	6.3	-7.6	38.5	.
Cn1nc([N+](=O)[O-])nc1Sc1nnc(-c2ccccc2)o1	0.2	100.4*	5.8	-15.4	-1.6	-2.5	76.2*	51.5*
CCS(=O)(=O)c1ccc(OC)c(N=Nc2ccc(O)c3ncccc23)c1	-2.5	70.5*	23.1	108.2*	-4.2	-0.5	53.5*	50.3*
COC(=O)c1ccc(/C=N/Nc2nc(-c3ccc(C)cc3)cs2)cc1	3.3	1.2	-4.5	-6.0	-11.3	9.1	.	.
CCC(C)Nc1nc2c(c(=O)n(C)c(=O)n2C)n1C (stereo not given)	-0.4	16.1	9.0	-2.5	-18.7	-0.1	.	.
Cc1cc(C(=O)CSc2nnnn2C)c(C)n1CCc1ccc(Cl)cc1	-2.7	55.4*	2.9	-7.1	-9.0	0.5	29.4	.
CCCCNC(=O)c1ccc(Cc2cn(C)c3ccccc23)nc1	.	.	.	.	.	0.8	.	.
SMILES	GRIN3A LBD mod	Mdm2-MdmX inh	SKKanGAS inh	Beta apoptosis	CSC inhib	MPTP inh	Mdm2-MdmX conf	Full FLuc ctr
N#C/C(=N\O)c1nc2ccccc2s1	6.0	18.4	2.7	-3.9	9.0	0.8	.	.
CC#CCN1c2ccccc2[C@]23C[C@@H](C(=O)OC)N(C(=O)c4ccc(Br)cc4)C2=NC(C(=O)OC)=C(C(=O)OC)[C@H]13	-1.4	95.5*	3.1	-4.6	40.4	.	75.7*	68.1*
O=c1c2cnn(-c3ccccc3)c2ncn1Cc1ccco1	-6.6	13.1	1.3	-3.0	0.0	-0.4	.	.
CCOn1c(=O)c(=O)n(OC)c2ccccc21	0.8	7.5	0.3	-7.4	-14.6	2.3	.	.
CCc1nn(CC(=O)NC2CCN(Cc3ccccc3)CC2)c(=O)c2cc3cc(F)ccc3n12	2.7	58.0*	6.2	3.0	5.0	-2.0	20.4	.
O=S(=O)(c1ccccc1)c1ncc(C(F)(F)F)cc1Cl	0.0	60.7*	-5.1	.	.	-1.0	31.8	.
Cc1cc(=O)[nH]c2c(N=Nc3ccc(O)cc3)c(N)nn12	6.1	.	1.7	.	.	-0.3	.	.
O=c1[nH]c(N/N=C/c2cc3c(cc2[N+](=O)[O-])OCO3)nc2ccccc12	0.5	64.0*	7.9	-5.2	-18.6	2.1	6.0	.
CCOCCCNC(=O)c1oc2ccc3c(c2c1C)C(O)CC(C)(C)O3 (stereo not given)	-1.1	17.9	0.5	-5.0	-3.6	2.2	.	.
Cc1ccccc1NC(=O)Cc1nc(COC(=O)c2ccc(S(C)(=O)=O)c([N+](=O)[O-])c2)cs1	-3.0	97.4*	.	.	.	-0.2	94.5*	56.9*
COc1cc(NS(C)(=O)=O)ccc1Nc1c2ccccc2nc2ccccc12	-2.2	89.2*	.	69.1	102.0*	1.0	73.2*	59.4*
Cc1nc(N)sc1C(=O)N/N=C/c1c[nH]c2ccccc12	24.4*	51.0*	-15.5	-0.7	-1.4	0.2	22.6	.
Cc1cccc(C)c1NC(=O)CSc1nc(C)c(CC(=O)c2ccc(Br)cc2)c(C)c1C#N	0.1	84.5*	0.4	37.0	7.5	0.6	63.2*	95.9*
COc1ccccc1C(C[N+](=O)[O-])c1c(N)n(C)c(=O)n(C)c1=O (stereo not given)	1.9	55.2*	-5.3	39.3	55.0	2.5	56.6*	48.9*
Cc1cc(C(=O)N2CCC2(C)C(=O)NS(=O)(=O)c2ccc(Cl)cc2)nn1C (stereo not given)	.	.	.	.	.	0.5	.	.
CC(C)(C)NC(=O)C(c1ccc(O)cc1)N(Cc1ccco1)C(=O)Cn1nnc(-c2cccs2)n1 (stereo not given)	1.1	26.5	5.4	-3.3	-11.8	0.4	.	.
Clc1cccc(CNc2ccn3nc(-c4ccccc4Cl)cc3n2)c1	.	.	.	.	.	1.9	.	.
O=[N+]([O-])c1ccc2nc(Cl)nc(-c3ccccc3)c2c1	1.8	96.3*	1.7	2.7	-10.9	1.1	66.0*	53.9*
